Experimental data published in PubChem BioAssay (NCATS).
Results filed as inconclusive are left out. Activity calls are given as the source filed them. Unless noted, calls come from the whole dose curve; as a rule, active = well fitted curve in the direction sought with a large enough effect; inconclusive = small, poorly fitted or top-dose-only effect, or another doubt; inactive = no such curve, though single readings can be large; an effect the other way counts as inactive or inconclusive.

Tests used:
[1] = Cell Viability - BJ (AID 421; calls by dose curve;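 note: potency is the fitted concentration of half-maximal effect; cells exposed to compound for 40 hours at 37 °C before readout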); conditions: BJ fibroblast viability, qHTS
Outline: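 Cytotoxicity in human BJ foreskin fibroblasts is scored as loss of cellular ATP after a 40-hour exposure, measured by luciferase luminescence. Controls are DMSO and 100 uM tamoxifen.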

[2] = Cell Viability - Jurkat (AID 426;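 active = dose-dependent loss of cell ATP signal giving a full or clear fitted curve, ranked by lower potency value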;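 note: potency is the fitted concentration of half-maximal effect; cells exposed to compound for 40 hours at 37 °C before ATP read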); conditions: qHTS
Outline: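 qHTS, 1536-well; Jurkat E6-1, 5000 cells/well, complete medium; cpd 40 hr, 37 °C; CellTiter-Glo 20 min RT; luminescence. AC50 by Hill fit.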

[3] = Cell Viability - Hek293 (AID 427;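 active = compounds whose dose-response curve shows a full or clear partial loss of cell viability, called from curve shape rather than a numeric limit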;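 note: potency is the fitted concentration of half-maximal effect; cells exposed to compound for 40 hours at 37 °C before reading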); conditions: qHTS
Outline: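 qHTS, human embryonic kidney (adenovirus-transformed) cells; 40 hr cpd, 37 °C; CellTiter-Glo ATP luminescence. Norm: DMSO = 0, 100 uM tamoxifen = 100% inhibition. Hill-fit AC50.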

[4] = Cell Viability - SK-N-SH (AID 435; calls by dose curve;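 note: potency is the fitted concentration of half-maximal effect; compound exposure lasted 40 h at 37 °C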); conditions: SK-N-SH neuroblastoma cell viability qHTS
Outline: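 Cells seeded at 1500 per well and incubated 5 hr at 37 °C. Compound added, then 40 hr at 37 °C. CellTiter-Glo added, 20 min at room temperature, luminescence read.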

[5] = Cellular Toxicity (caspase-3) Jurkat (AID 655); conditions: Jurkat caspase-3 activation, luminescence; caspase-3 activation: at 92.2 µM (top of the series), DMSO = 0%, tamoxifen = 100%;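 note: cells exposed to compound for 16 h at 37 °C before reading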
Outline: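 Caspase 3/7 activation is scored as increased luminescence in Jurkat cells cultured with compound for 16 hours in complete medium. AC50 values come from Hill fits of qHTS concentration-response data normalized to DMSO and 100 uM tamoxifen controls.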

[6] = Cellular Toxicity (caspase-3) SHSY5Y (AID 657); conditions: SH-SY5Y caspase-3 activation, DMSO zero, 10 µM staurosporine = 100%; series mostly up to 91.7 µM
Outline: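 Cells plated and incubated 5 h at 37 °C, dosed over a concentration range, incubated 16 h, then given Caspase-Glo 3/7 reagent for 1 h at room temperature before luminescence reading. Staurosporine (10 uM) defined full stimulation.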

[7] = Cellular Toxicity (caspase-3) BJ (AID 658); conditions: BJ fibroblasts, luminescence, normalized: DMSO 0%, staurosporine 100%; series mostly up to 91.7 µM
Outline: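 Luminescent aminoluciferin-substrate cleavage reports caspase 3/7 activity in normal human BJ fibroblasts after 16 hr compound exposure at 37 °C. Normalized to DMSO (basal) and 10 uM staurosporine (100%); AC50 from Hill fit of concentration-response.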

[8] = Cellular Toxicity (caspase-3) N2a (AID 665); conditions: N2a cells, luminescence, normalized: DMSO 0%, 10 µM staurosporine 100%; series mostly up to 92.2 µM;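 note: compound exposure lasted 16 h at 37 °C before readout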
Outline: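 N2a cells, 1500/well, 5 h settle at 37 °C; cpd 16 h, 37 °C; Caspase-Glo 3/7, 1 h RT; luminescence. Norm: DMSO = 0, 10 uM staurosporine = 100%. AC50, Hill fit.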

[9] = Cellular Toxicity (caspase-3) Renal Proximal Tubule (AID 667); conditions: renal proximal tubule cells; series mostly up to 91.7 µM;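 note: cells exposed to compound for 16 hours at 37 °C before detection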
Outline: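 In qHTS format, rat primary proximal tubule cells seeded at 1000 per well are exposed to compounds for 16 hours at 37 °C. An increase in Caspase-Glo 3/7 luminescence indicates caspase activation.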

[10] = MultiTox-Fluor Cytotoxicity Assay - LYMP1-001 - Dead Cells (AID 946); conditions: LYMP1-001 lymphoblastoid cells, dead-cell protease fluorescence; series mostly up to 92.2 µM
Outline: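 Seed 2500 LYMP1-001 cells/well, incubate 5 hr at 37 C; add compound, 16 hr at 37 C; add MultiTox-Fluor reagent, 60 min RT; read dead-cell fluorescence Ex/Em=485/520. Normalize to DMSO and 15 uM tetraoctylammonium bromide.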

[11] = Cell Viability - LYMP1-002 - Assay at 16 hr (AID 948); conditions: LYMP1-002 lymphoblastoid cell viability; series mostly up to 92.2 µM;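 note: 0% = DMSO alone and full effect = 92 µM tetraoctylammonium bromide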
Outline: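 Acute cytotoxicity is scored as a concentration-dependent fall in intracellular ATP in a human lymphoblastoid line (LYMP1-002) after 16 hr compound exposure at 37 C, measured by luciferase luminescence.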

[12] = MultiTox-Fluor Cytotoxicity Assay - LYMP1-003 - Dead Cells (AID 961); conditions: LYMP1-003 lymphoblastoid cells, dead-cell protease fluorescence; series mostly up to 92.2 µM; note: nearly all actives have a fitted effect of over 70% in size
Outline: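 LYMP1-003 lymphoblastoid, 2500 cells/well, 5 hr settle then 16 hr cpd at 37 C; MultiTox-Fluor reagent 60 min RT; Ex/Em 485/520 dead-cell signal; norm. DMSO = 0%, 15 uM tetraoctylammonium bromide = 100%; Hill AC50.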

[13] = Cell Viability - LYMP1-003 - Assay at 24 hr (AID 963); conditions: LYMP1-003 lymphoblastoid cell viability; series mostly up to 92.2 µM;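 note: plate controls were DMSO only for no effect and tetraoctylammonium bromide positive control for full effect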
Outline: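 Cells seeded at 2500/well, 5 hr at 37 C; compounds added; 24 hr at 37 C; CellTiter-Glo added, 30 min room temperature; luminescence read. Decrease in ATP taken as cytotoxicity, AC50 from Hill modelling.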

[14] = Cell Viability - LYMP2-013 (AID 970); conditions: LYMP2-013 lymphoblastoid cells viability; series mostly up to 92.2 µM;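 note: cells exposed to compound for 24 h at 37 °C; 0% = DMSO only and full inhibition = tetraoctylammonium bromide control; nearly all actives have a fitted effect of over 55% in size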
Outline: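 qHTS; 2500 lymphoblastoid cells/well; 5 hr 37 C settle; cpd 24 hr 37 C; CellTiter-Glo, 30 min RT; luminescence. AC50 = Hill fit.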

[15] = Cell Viability - LYMP2-016 (AID 984); conditions: LYMP2-016 lymphoblastoid cell viability, qHTS; series mostly up to 92.2 µM;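 note: cells exposed to compound for 24 hours at 37 °C; % is set by controls: 0 for no effect and ±100 for the full control effect; nearly all actives have a fitted effect of over 55% in size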
Outline: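 Acute toxicity in a Coriell human lymphoblastoid line is scored as loss of intracellular ATP over 24 h of treatment in complete medium. CellTiter-Glo signal is fitted across concentrations with the Hill equation to give AC50.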

[16] = Cell Viability - LYMP1-002 - Assay at 24 hr (AID 993); conditions: LYMP1-002 lymphoblastoid cells viability; series mostly up to 92.2 µM; note: % is set by controls: 0 for no effect and ±100 for the full control effect
Outline: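 Cells plated 2500/well, 5 hr 37 C; compounds added, 24 hr 37 C; CellTiter-Glo added, 30 min RT; luminescence read. Tetraoctylammonium bromide positive control. Hill-equation AC50.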

[17] = qHTS Assay for Identification of Small Molecule Inducers of Hypoxia Response (AID 2120; active = well fitted curve in the direction sought with a large enough effect in the signal ratio, with a control signal flat, not every such curve was filed as active; the % refers to the signal ratio; note: 0% is about no effect); conditions: hypoxia response reporter cells, beta-lactamase ratio readout; series mostly up to 104 µM
Outline: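 ME-180 HRE-bla cells plated in Opti-MEM/0.5% dialyzed FBS, rested 4-5 h, then dosed with compound titrations by pin tool. After 17 h at 37 degrees C, CCF4 dye loaded 2.5 h at RT; 460/530 nm ratio gave %Activity and AC50.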

[18] = target: Peroxisome proliferator-activated receptor alpha (Homo sapiens) (UniProt Q07869); assay: qHTS assay for small molecule agonists of the peroxisome proliferator-activated receptor alpha (PPARalpha) signaling pathway (AID 651778); conditions: PathHunter PPARalpha complementation, chemiluminescence, 6 h; active compounds read high; note: % of control where 0% means no effect
Chain of Peroxisome proliferator-activated receptor alpha (Homo sapiens) (Q07869 whole entry, looked up): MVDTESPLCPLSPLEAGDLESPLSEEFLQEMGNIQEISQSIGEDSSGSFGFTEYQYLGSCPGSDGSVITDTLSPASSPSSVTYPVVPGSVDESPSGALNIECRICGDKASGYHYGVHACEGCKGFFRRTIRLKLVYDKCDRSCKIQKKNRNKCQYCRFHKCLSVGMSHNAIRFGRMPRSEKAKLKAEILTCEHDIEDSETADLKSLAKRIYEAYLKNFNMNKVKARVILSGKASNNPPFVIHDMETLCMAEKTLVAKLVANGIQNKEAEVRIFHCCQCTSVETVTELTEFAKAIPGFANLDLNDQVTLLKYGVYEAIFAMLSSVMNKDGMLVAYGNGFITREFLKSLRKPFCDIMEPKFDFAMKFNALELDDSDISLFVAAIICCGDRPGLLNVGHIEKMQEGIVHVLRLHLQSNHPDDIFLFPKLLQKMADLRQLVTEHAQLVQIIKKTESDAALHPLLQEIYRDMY
Outline: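 Cells plated at 2,000/well and held overnight at 37 C, 5% CO2, then compound added by pin tool for 6 hr; after PathHunter detection reagent and 60 min at room temperature, chemiluminescence from enzyme complementation was read.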

[19] = qHTS assay for cell viability of HEK293 cells (AID 743288); conditions: ATP luminescence (CellTiter-Glo), 18 h, active compounds read low; note: % is set by controls: 0 for no effect and ±100 for the full control effect; nearly all actives have a fitted effect of over 50% in size
Outline: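 The Tox21 protocol used parental HEK293 cells treated for 18 h at 37 C with compounds delivered by pintool; ATP-coupled luminescence after 30 min at room temperature gave viability.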

[20] = qHTS assay for cell viability of the p53RE-bla HCT-116 cell line (AID 743292); conditions: p53RE-bla HCT-116 viability, ATP luminescence, 16 h; series mostly up to 95 µM; note: % is set by controls: 0 for no effect and ±100 for the full control effect; nearly all actives have a fitted effect of over 55% in size
Outline: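 Luminescent ATP quantitation (CellTiter-Glo) served as the viability read-out; reagent was added after 16 h compound exposure at 37 C and read after 30 min at room temperature. Cells: p53RE-bla HCT-116, 4,000 per well.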

CCCCOC(C)=O
inactive: Potency [1] > 92 µM | Potency [2] > 92 µM | Potency [3] > 92 µM | Potency [4] > 92 µM | caspase-3 activation [5] 1.84% | outcome [6] | outcome [7] | outcome [8] | outcome [9] | outcome [10] | outcome [11] | Potency [12] | outcome [13] | Potency [14] | Potency [15] | Potency [16] | Potency [17] | max response [18] -4.39% | max response [19] -4.32% | Potency [20]

Nc1ncc([N+](=O)[O-])s1
inactive: Potency [1] > 92 µM | Potency [2] > 92 µM | Potency [3] > 92 µM | Potency [4] > 92 µM | caspase-3 activation [5] -1.21% | outcome [6] | outcome [7] | outcome [8] | outcome [9] | outcome [10] | outcome [11] | Potency [12] | outcome [13] | Potency [14] | Potency [15] | Potency [16] | Potency [17] | max response [18] 7.02% | max response [19] -7.17% | Potency [20]

O=[N+]([O-])c1ccccc1-c1ccccc1
inactive: Potency [1] > 92 µM | Potency [2] > 92 µM | Potency [3] > 92 µM | Potency [4] > 92 µM | caspase-3 activation [5] 0.923% | outcome [6] | outcome [7] | outcome [8] | outcome [9] | outcome [10] | outcome [11] | Potency [12] | outcome [13] | Potency [14] | Potency [15] | Potency [16] | Potency [17] | max response [18] -6.56% | max response [19] 0.829% | Potency [20]

CCC/C=N/O
inactive: Potency [1] > 92 µM | Potency [2] > 92 µM | Potency [3] > 92 µM | Potency [4] > 92 µM | caspase-3 activation [5] -1.14% | outcome [6] | outcome [7] | outcome [8] | outcome [9] | outcome [10] | outcome [11] | Potency [12] | outcome [13] | Potency [14] | Potency [15] | Potency [16] | Potency [17] | max response [18] -3.79% | max response [19] 1.47% | Potency [20]

CCOC(=O)CBr
inactive: Potency [1] > 92 µM | Potency [2] > 92 µM | Potency [3] > 92 µM | Potency [4] > 92 µM | caspase-3 activation [5] 1.06% | outcome [6] | outcome [7] | outcome [8] | outcome [9] | outcome [10] | outcome [11] | Potency [12] | outcome [13] | Potency [14] | Potency [15] | Potency [16] | Potency [17] | max response [18] -2.92% | max response [19] -5.15% | Potency [20]
